Test results taken from PubChem BioAssay (NCATS).
Results filed as inconclusive are left out. Calls of active or inactive are those of the source. Calls follow the shape of the dose curve; as a rule, active = well fitted curve in the direction sought with a large enough effect; inconclusive = small, poorly fitted or top-dose-only effect, or another doubt; inactive = no such curve, though single readings can be large; an effect the other way counts as inactive or inconclusive.

Columns and labels:
[1] = system: MCC-13; assay: qHTS assay to identify novel small-molecules to repurpose for Merkel cell carcinoma treatment (AID 1296009); settings: MCC and control cell lines, CellTiter-Glo viability, 72 h; series mostly up to 46 µM; also: nearly all actives have a fitted effect of over 60% in size
Summary of the method: (§1)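 Viability readout: ATP luminescence (CellTiter-Glo) after 72 hr drug exposure at 37 degree celsius. Dose-response format was 8 points for NPC and 11 points for MIPE; data normalized to in-plate controls.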

[2] = system: MCC-26; assay: as above; settings: MCC and control cell lines, CellTiter-Glo viability, 72 h; series mostly up to 46 µM
Summary of the method: as §1

[3] = system: MKL-1; assay: as above; settings: MCC and control cell lines, CellTiter-Glo viability, 72 h; series mostly up to 46 µM
Summary of the method: as §1

[4] = system: MKL-2; assay: as above; settings: MCC and control cell lines, CellTiter-Glo viability, 72 h; series mostly up to 46 µM
Summary of the method: as §1

[5] = system: UISO; assay: as above; settings: MCC and control cell lines, CellTiter-Glo viability, 72 h; series mostly up to 46 µM
Summary of the method: as §1

[6] = system: WaGa; assay: as above; settings: MCC and control cell lines, CellTiter-Glo viability, 72 h; series mostly up to 46 µM
Summary of the method: as §1

[7] = system: C33A; assay: Primary qHTS to identify gynecologic anti-cancer compounds using libraries of approved drugs and bioactive compounds (AID 1345084); settings: Gynecologic cancer cell panel viability, ATPlite luminescence, 48 h; series mostly up to 57.5 µM; also: nearly all actives have a fitted effect of over 55% in size
Summary of the method: (§2)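 ATP-based viability (ATPlite), 1,000 cells/well, 16 h pre-incubation, 48 h compound at 37 C, 5% CO2, 15 min RT before read.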

[8] = system: CAOV3; assay: as above; settings: Gynecologic cancer cell panel viability, ATPlite luminescence, 48 h; series mostly up to 57.5 µM
Summary of the method: as §2

[9] = system: CASKI; assay: as above; settings: Gynecologic cancer cell panel viability, ATPlite luminescence, 48 h; series mostly up to 57.5 µM
Summary of the method: as §2

Measured: Potency

Cc1nnc2n1-c1sc(CCC(=O)N3CCOCC3)cc1C(c1ccccc1Cl)=NC2
inactive: all assays above

CCC1(c2ccccc2)CCC(=O)NC1=O (configuration not stated)
inactive: all assays above

CC(Cc1ccc2c(c1)OCO2)NO (configuration not stated)
inactive: all assays above

CCNc1nc(Cl)nc(NCC)n1
inactive: all assays above

O=c1n(Cl)c(=O)n(Cl)c(=O)n1Cl
inactive: all assays above

CC(Cc1ccccc1)NCc1ccccc1Cl (configuration not stated)
inactive: all assays above

CCOC(=O)c1ncn2c1CN(C)C(=O)c1c(I)cccc1-2
inactive: all assays above

NCc1cccnc1
inactive: all assays above

CCN(CC)Cc1nccn1-c1ccc([N+](=O)[O-])cc1C(=O)c1ccccc1Cl
inactive: all assays above

COP(=S)(OC)Oc1ccc(S(N)(=O)=O)cc1
inactive: all assays above

CCOC(C(=O)OCCN(C)C)(c1ccccc1)c1ccccc1
inactive: all assays above

CC1=C2[C@H]3OC(=O)[C@@H](C)[C@@H]3CC[C@@]2(C)C=CC1=O
inactive: all assays above

COc1cc(CC(C)N)cc2c1OCO2 (configuration not stated)
inactive: all assays above

C#C[C@]1(O)C=C[C@H]2[C@@H]3CCC4=CC(=O)CC[C@@H]4[C@H]3CC[C@@]21CC
inactive: all assays above

C[C@]12CC[C@H]3[C@@H](CCC4=CC(=O)CC[C@@]43C)[C@@H]1CC[C@@H]2C(=O)O
inactive: all assays above

c1cc2c(c(N3CCNCC3)c1)OCCO2
inactive: all assays above

CCCC[N+]1(C)[C@@H]2CC(OC(=O)[C@H](CO)c3ccccc3)C[C@H]1[C@@H]1O[C@@H]12 (some centres not stated)
inactive: all assays above

C[N+](C)(C)CCOC(=O)C(O)(c1ccccc1)c1ccccc1
inactive: all assays above

OC(c1ccccc1)(c1ccccc1)C1CCNCC1
inactive: all assays above

C=CCN1CC[C@]23CCCC[C@H]2[C@H]1Cc1ccc(O)cc13
inactive: all assays above

COc1cc(CC#N)cc(OC)c1OC
inactive: all assays above

C[C@]12CC[C@H]3[C@@H](CCC4=CC(=O)CC[C@@H]43)[C@@H]1CC[C@@H]2O
inactive: all assays above

Cc1c(Cl)c(=O)oc2cc(OP(=O)(OCCCl)OCCCl)ccc12
inactive: all assays above

CCN(CC)CCOC(=O)C(C)(c1ccccc1)c1ccccc1
inactive: all assays above

ClC1=C(Cl)C2(Cl)C(CBr)CC1(Cl)C2(Cl)Cl (configuration not stated)
inactive: all assays above

Sc1ccccc1Cl
inactive: all assays above

C[C@]12CC[C@H]3[C@@H](CC=C4C[C@@H](O)CC[C@@]43C)[C@@H]1CC[C@@H]2O
inactive: all assays above

C[N+]1(C)[C@@H]2CC[C@H]1CC(OC(=O)C(CO)c1ccccc1)C2 (some centres not stated)
inactive: all assays above

CCCC(C)C1(CC)C(=O)N=C(S)NC1=O (configuration not stated)
inactive: all assays above

O=C(CCCCl)c1ccc(F)cc1
inactive: all assays above

COc1ccc(C(=O)N2CCCC2=O)cc1
inactive: all assays above

C[C@H]1C(=O)O[C@@H]2CCN3CC=C(COC(=O)[C@](C)(O)[C@]1(C)O)[C@H]23
inactive: all assays above

CCCCC1C(=O)NC(=O)N(C2CCCCC2)C1=O (configuration not stated)
inactive: all assays above

CCN(CC)C(C)C(=O)c1ccccc1 (configuration not stated)
inactive: all assays above

CN(C)C(=O)Oc1cc(OC(=O)N(C)C)cc(C(O)CNC(C)(C)C)c1 (configuration not stated)
inactive: all assays above

CC(C)NCC(O)c1ccc(N)c(C#N)c1 (configuration not stated)
inactive: all assays above

CNC(C)Cc1ccccc1OC (configuration not stated)
inactive: all assays above

CCc1ccc(C2CCNCC2)cc1
inactive: all assays above

Oc1c(Br)cc(Br)cc1Br
inactive: all assays above

CCOC(=O)NC(C)(C)Cc1ccc(Cl)cc1
inactive: all assays above

CCC(=O)O[C@H]1CC[C@H]2[C@@H]3CCC4=CC(=O)CC[C@]4(C)[C@H]3CC[C@]12C
not listed: [6]
inactive: all other assays above

NC(=O)CN1CCCC1=O
inactive: all assays above

CC(C)=CCN1CC[C@@]2(C)c3cc(O)ccc3C[C@@H]1[C@@H]2C
not listed: [6]
inactive: all other assays above

CN(C)CCc1c[nH]c2cccc(O)c12
not listed: [5] | [6]
inactive: all other assays above

CCN(Cc1ccc(Cl)nc1)/C(=C/[N+](=O)[O-])NC
inactive: all assays above

CN1[C@@H]2CC[C@H]1CC(OC(=O)c1cc(Cl)cc(Cl)c1)C2 (some centres not stated)
not listed: [8]
inactive: all other assays above

CCC(=O)OC1(c2ccccc2)CCN(C)CC1
not listed: [8]
inactive: all other assays above
